Read-outs that look alike come from different tables or passages of the source.
Legend:
AAK1 = conditions: n = 1
ABL1-nonphosphorylated = conditions: n = 1
ABL1-phosphorylated = conditions: n = 1
ABL2 = conditions: concentration: 1 μM, replicates: in singlicate; n = 1
ACVR1B = conditions: concentration: 1 μM, replicates: in singlicate; n = 1
ACVR1 = conditions: concentration: 1 μM, replicates: in singlicate; n = 1
ACVR2A = conditions: concentration: 1 μM, replicates: in singlicate; n = 1
ACVR2B = conditions: concentration: 1 μM, replicates: in singlicate; n = 1
ACVRL1 = conditions: concentration: 1 μM, replicates: in singlicate; n = 1
ADCK3 = tested on: T1, ADCK3; conditions: concentration: 1 μM, replicates: in singlicate; n = 1
T1 construct: gene CABC1

[1] = concentration: 1 μM, replicates: in singlicate
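Also: KINOMEscan kinase panel screen.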

SMILES | %Inh (AAK1; [1]) [%] | %Inh (ABL1-nonphosphorylated; [1]) [%] | %Inh (ABL1-phosphorylated; [1]) [%] | %Inh (ABL2) [%] | %Inh (ACVR1B) [%] | %Inh (ACVR1) [%] | %Inh (ACVR2A) [%] | %Inh (ACVR2B) [%] | %Inh (ACVRL1) [%] | %Inh (ADCK3) [%] | %Inh (AAK1; 1 µM) [%] | %Inh (ABL1-nonphosphorylated; 1 µM) [%] | %Inh (ABL1-phosphorylated; 1 µM) [%]
CN1CCN(Cc2cccc(-c3ccc4c(Nc5ccc(Oc6ccccc6)cc5)ccnc4c3)c2)CC1 [GW578342] | 10 | 91.6 | 20 | 23 | 0 | 0 | 0 | 0 | 0 | 8 |  |  | 
O=C(Nc1n[nH]c2nc(-c3ccc(O)cc3)ccc12)C1CC1 [SB-710363] | 38 | 88 | 74 | 0 | 0 | 74 | 55 | 50 | 1 | 0 |  |  | 
Cl.c1ccc(-c2ccc3c(Nc4ccc5[nH]ccc5c4)ccnc3c2)nc1 [GW440138] | 10 | 85 | 94.1 | 48 | 0 | 55 | 29 | 89 | 12 | 2 |  |  | 
CCCCc1nn2ncccc2c1-c1ccnc(Nc2ccc(N3CCN(C)CC3)cc2)n1 [GW684941] | 21 | 95.8 | 98.8 | 96.8 | 67 | 89 | 16 | 35 | 51 | 96.7 |  |  | 
COc1cc(Nc2ncc3c(C)nc(-c4cc5ccccc5[nH]4)n3n2)cc(OC)c1OC [GW869516] | 0 | 32 | 24 | 21 | 8 | 0 | 9 | 24 | 0 | 22 |  |  | 
Cc1ccc(S(=O)(=O)Nc2ccc(Nc3nccc(Nc4cccc5[nH]ncc45)n3)cc2)cc1 [GSK581271] | 27 | 11 | 31 | 64 | 8 | 32 | 0 | 57 | 30 | 41 |  |  | 
COc1cccc(C2=C(Nc3ccc(Cl)c(C(=O)O)c3)C(=O)NC2=O)c1 [SB-390769] | 9 | 11 | 100 | 16 | 0 | 15 | 100 | 5 | 0 | 0 |  |  | 
COc1cc(Nc2nccc(N3CCC(NC(=O)Nc4cccc(C(C)=O)c4)C3)n2)cc(OC)c1OC (stereo not shown) [GSK1379753] | 65 | 0 | 0 | 17 | 0 | 0 | 0 | 100 | 0 | 0 |  |  | 
COc1cccc(NC(=O)NC2CCN(c3ccnc(Nc4cc(OC)c(OC)c(OC)c4)n3)C2)c1 (stereo not shown) [GSK1379763] | 74 | 0 | 0 | 0 | 0 | 0 | 89 | 0 | 0 | 0 |  |  | 
c1ccc(-c2n[nH]cc2Nc2ccnc3ccccc23)nc1 [GW694077] | 82 | 0 | 0 | 0 | 0 | 30 | 0 | 0 | 0 | 3 |  |  | 
COc1cc(Nc2nccc(-c3c(-c4cccc(NC(=O)c5c(F)cccc5F)c4)nn4ncccc34)n2)cc(OC)c1OC [GSK327238] | 13 | 92.9 | 24 | 80 | 14 | 0 | 0 | 0 | 0 | 0 |  |  | 
Cc1occc1-c1ncc(OC[C@@H](N)Cc2c[nH]c3ccccc23)cc1-c1ccc2[nH]nc(C)c2c1.O=C(O)C(F)(F)F [GSK682037] | 61 | 13 | 33 | 47 | 8 | 0 | 0 | 0 | 0 | 25 |  |  | 
COc1ccc(Nc2nccc(N3CCC(NC(=O)Nc4cccc(OC)c4)C3)n2)cc1 (stereo not shown) [GSK1379742] | 4 | 0 | 0 | 12 | 0 | 7 | 0 | 0 | 0 | 1 |  |  | 
Cn1cc(-c2ccc3c(c2)CCN3C(=O)Cc2cccc(F)c2)c2c(N)ncnc21 [GSK2603358] | 18 | 58 | 41 | 35 | 0 | 0 | 0 | 69 | 0 | 2 |  |  | 
CNC(=O)c1ccccc1Nc1nc(Nc2ccc(N3CCOCC3)cc2)ncc1Cl.Cl [GSK1576028] |  |  |  | 95.6 | 85 | 95 | 18 | 43 | 42 | 35 | 89 | 98.8 | 99.6
COc1cc(Nc2nccc(-c3c(-c4cccc(NC(=O)c5c(F)cccc5F)c4)nn4ccccc34)n2)cc(OC)c1OC [GSK323521] | 44 | 52 | 0 | 33 | 19 | 0 | 7 | 15 | 25 | 10 |  |  | 
Nc1ncnc2c1nc(-c1ccccc1)n2-c1ccccc1 [SKF-97293] | 0 | 8 | 0 | 2 | 7 | 0 | 4 | 0 | 14 | 11 |  |  | 
O=C(NC1CCN(c2ccnc(Nc3ccc(F)cc3)n2)C1)c1cc2ccccc2s1 (stereo not shown) [GSK1379716] | 7 | 0 | 0 | 21 | 0 | 0 | 0 | 5 | 11 | 24 |  |  | 
CC(=O)N1CCN(c2ccc(Nc3nccc(-c4sc(C(C)C)nc4-c4cccc(NS(=O)(=O)c5cccc(Cl)c5)c4)n3)cn2)CC1 [GSK1660437] | 0 | 95.8 | 35 | 83 | 70 | 61 | 29 | 72 | 44 | 73 |  |  | 

SMILES | %Inh (AAK1; [1]) [%] | %Inh (ABL1-nonphosphorylated; [1]) [%] | %Inh (ABL1-phosphorylated; [1]) [%] | %Inh (ABL2) [%] | %Inh (ACVR1B) [%] | %Inh (ACVR1) [%] | %Inh (ACVR2A) [%] | %Inh (ACVR2B) [%] | %Inh (ACVRL1) [%] | %Inh (ADCK3) [%] | %Inh (AAK1; 1 µM) [%] | %Inh (ABL1-nonphosphorylated; 1 µM) [%] | %Inh (ABL1-phosphorylated; 1 µM) [%]
COCCOCCOc1cc2ncc3c4ccc(C#N)cc4[nH]c3c2cc1OC | 92.1 | 70 | 53 | 2 | 0 | 0 | 6 | 0 | 0 | 29 |  |  | 
Nc1ncc(-c2ccc3nccc(-c4ccncc4)c3c2)cc1S(=O)(=O)N1CCOCC1 [GSK1627798] | 18 | 0 | 0 | 13 | 0 | 0 | 0 | 0 | 0 | 49 |  |  | 
CN(C)Cc1ccc(-c2ccc3c(Nc4ccc(Oc5ccccn5)cc4)ccnc3c2)o1 [GW567148] | 0 | 89 | 32 | 18 | 0 | 0 | 0 | 38 | 0 | 0 |  |  | 
Cl.Cl.NCC(C(=O)Nc1cc(Br)c(-c2ccnc3[nH]ccc23)s1)c1ccccc1 (stereo not shown) [GSK1269851] | 78 | 14 | 32 | 35 | 67 | 47 | 0 | 5 | 0 | 65 |  |  | 
Cl.c1ccc(-c2ccc3c(Nc4ccc5[nH]ncc5c4)ccnc3c2)nc1 [GW440137] | 18 | 63 | 73 | 28 | 1 | 71 | 57 | 94.6 | 19 | 3 |  |  | 
O=C(Nc1cccc(-c2nn3ccccc3c2-c2ccnc(Nc3cccc(C(F)(F)F)c3)n2)c1)c1c(F)cccc1F [GSK292658] | 0 | 11 | 0 | 21 | 0 | 0 | 0 | 0 | 0 | 0 |  |  | 
COc1ccc(CNC(=O)NC2CCN(c3ccnc(Nc4ccc(F)cc4)n3)CC2)cc1 [GSK1379788] | 13 | 0 | 0 | 0 | 0 | 0 | 0 | 0 | 0 | 9 |  |  | 
COc1cc(Nc2nccc(N3CCC(NC(=O)c4cc5ccccc5s4)C3)n2)cc(OC)c1OC (stereo not shown) [GSK1379760] | 58 | 0 | 0 | 7 | 0 | 28 | 16 | 11 | 0 | 0 |  |  | 
O=C(Nc1ccccc1F)NC1CCN(c2ccnc(Nc3ccc(F)cc3)n2)CC1 [GSK1379800] | 17 | 0 | 0 | 12 | 0 | 6 | 0 | 0 | 0 | 1 |  |  | 
CCS(=O)(=O)c1ccc(OC)c(Nc2nccc(-c3c(-c4cccc(NC(=O)c5c(F)cccc5F)c4)nn4ncccc34)n2)c1 [GSK326180] | 22 | 4 | 10 | 10 | 0 | 10 | 0 | 0 | 0 | 0 |  |  | 
C[C@@H]1CC[C@@H](C(=O)Nc2ccccc2)CN1c1cc(-c2ccc3c(N)n[nH]c3c2)nc(N)n1 [GSK2286062] | 18 | 0 | 0 | 2 | 0 | 0 | 0 | 0 | 0 | 29 |  |  | 
O=c1[nH]cc(-c2ccc(N3CCOCC3)cc2)c2sc(-c3cn[nH]c3)cc12 [GSK2276055] | 23 | 0 | 0 | 0 | 0 | 0 | 2 | 0 | 0 | 0 |  |  | 
Cn1cc(-c2ccc3c(c2)CCN3C(=O)Cc2cccc(Cl)c2)c2c(N)ncnc21 [GSK2606590] | 30 | 78 | 30 | 53 | 0 | 0 | 0 | 53 | 0 | 0 |  |  | 
Cc1cccc(Nc2nc(N[C@H]3CCNC3)ncc2C(N)=O)c1.Cl [GSK2197149] |  | 40 | 66 | 25 | 0 | 0 | 2 | 7 | 0 | 28 | 75 |  | 
COc1ccc(-c2coc3ccc(-c4nnc(SCc5ccc(OC)c(C(F)(F)F)c5)o4)cc23)cc1 | 2 | 13 | 0 | 24 | 7 | 28 | 0 | 0 | 26 | 21 |  |  | 
CN(c1ccc(NC(=O)Nc2cc(C(F)(F)F)ccc2F)cc1)c1ccnc(Nc2ccc(S(N)(=O)=O)cc2)n1 [GW809893] | 9 | 98.1 | 75 | 98.5 | 1 | 0 | 0 | 14 | 4 | 0 |  |  | 
Nc1ncc(-c2cccnc2)c2scc(-c3ccc4c(c3)CCN4C(=O)Cc3ccccc3)c12 [GSK683281] | 24 | 94.1 | 54 | 62 | 0 | 0 | 0 | 0 | 3 | 5 |  |  | 
COc1cccc(-c2ccc3c(NC(=O)C4CC4)n[nH]c3n2)c1 [SB-710903] | 12 | 83 | 76 | 24 | 0 | 18 | 0 | 22 | 0 | 3 |  |  | 

Reference: publication PMC5540273 (PLoS ONE, 2017)
